According to ChEMBL document CHEMBL3988442, “University of Dundee, Small-Polar-MMV Screening Library” (2021):
About 950 (1.4%) of roughly 69,000 compounds showed an effect of 50% or more. Shown is part of a subset that was picked to be rich in strong results.

tested on: Mycobacterium tuberculosis; assay: Cornell M. t heat shock assay; type: functional, organism-based; set-up: dose or concentration left out as unconfirmed; note: in the data most compounds retested in dose-response had high values

SMILES | Percent Effect [%]
Cc1cc(C)n(CC2CCCN2CC(=O)Nc2nncs2)n1 (centres undefined) | -43.1
Cc1ccoc1C(=O)N1CCc2ccc(=O)n(CCN(C)C)c2CC1.O=C(O)C(F)(F)F | -10.47
Cc1ccc(CN2CCC3(C2)C(=O)N(CC(C)C)c2ccccc23)s1 (centres undefined) | 104.8
O=C(O)C(F)(F)F.c1ccc(N2CCC3(CCCN(c4ncccn4)C3)C2)nc1 (centres undefined) | -26.18
Cc1nc(CNC2CCCN(c3cccnn3)C2)no1 (centres undefined) | -18.97
COc1cccc([C@H]2CN(C(=O)c3cc(C)on3)C[C@@H]2N)c1 | -0.4367
CCc1noc(CN2C[C@H]3CC[C@@H]2CN(C2Cc4ccccc4C2)C3)n1 | 18.74
CC(C)(C)C(=O)NC(c1nccs1)C1CCN(CC2CCCCC2)CC1.Cl (centres undefined) | 4.524
CCn1ncc2c1C(COCC1CC1)CN(c1ccc(C)nn1)C2.O=C(O)C(F)(F)F.O=C(O)C(F)(F)F (centres undefined) | 28.05
Cc1cccc(CN2CCc3ncnc(C4CC4)c3CC2)n1.O=C(O)C(F)(F)F | -23.65
c1ccc(-c2nc(CNCCn3cccn3)cs2)cc1 | 37.88
Cc1cnn(C2CN(Cc3noc(C4CC4)n3)C2)c1 | 9.159
C[S+]([O-])c1nncn1CC(=O)c1ccc(OC(F)F)cc1 (centres undefined) | 27.46
COc1cccc(-c2cccc(-c3ccn(CC4COCCO4)n3)c2)n1 (centres undefined) | -12.43
CNC(=O)[C@H]1C[C@@H]2CCN(Cc3ccncc3)C[C@H]2O1.O=C(O)C(F)(F)F.O=C(O)C(F)(F)F | -3.411
COc1c[nH]c(C(=O)Nc2nc(C)cs2)cc1=O | 69.04
CCC(=O)N1CCN(C(=O)Cn2cccn2)CC1 | 62.88
CN(C)C(=O)N1CCC2(CCCN(CCOc3ccccc3)C2)C1.O=C(O)C(F)(F)F (centres undefined) | -6.162
Cn1ccnc1C(NCc1ccc(Br)cc1)c1ccccc1 (centres undefined) | 112.1
Cc1nc(N2CCC(O)(c3ccccc3)CC2)c2c(C)nn(C)c2n1 | 12.95
CC(=O)N1CC2(CCNCC2)c2cc(Cl)ccc21.Cl | 3.682
Cl.Cl.c1ccc(COC[C@@H]2CCC[C@@]23CNCCO3)nc1 | 33.86
O=C(Nc1ccccc1)N1C[C@H]2C[C@H](C(=O)N3CCCC3)[C@@H](C1)O2 | -25.79

SMILES | Percent Effect [%]
CNc1nc(C)cc(NCc2cc(C)cc3c(C)c(C)[nH]c23)n1 | 64.43
COCCN1C(=O)C[C@H]2[C@H]1CCN2Cc1ccccc1.O=C(O)C(F)(F)F | 3.349
CNC(=O)COC1COC2(CCN(Cc3cccnc3)CC2)C1.O=C(O)C(F)(F)F (centres undefined) | 22.59
CC1CCN(c2cncc(CCC3CCCN3)n2)CC1.Cl (centres undefined) | -9.936
O=C(O)C(F)(F)F.c1nc2c(c(C3CC3)n1)CCN(CC1CCOC1)CC2 (centres undefined) | 4.72
O=C(O)C(F)(F)F.O=C(O)C(F)(F)F.c1ccc(OC[C@]23COC[C@H]2CN(C2CCOCC2)C3)nc1 | -7.98
O=C(O)C(F)(F)F.O=C(O)C(F)(F)F.c1cnn(CCCO[C@@H]2CC[C@H]3[C@H]2OCCN3CC2CC2)c1 | -27.44
Clc1cccc(N2CCC(NCc3ncc[nH]3)C2)c1 (centres undefined) | 62.08
Cc1oncc1C(=O)N[C@@H]1CN(C2CCC2)C[C@@H]2CCCO[C@@H]21.O=C(O)C(F)(F)F | 25.58
COCC(=O)NC1CC2(CCN(CCN(C)C)CC2)c2ccccc21 (centres undefined) | 10.28
Cc1ccc([C@]2(O)CC[C@H]3CN(Cc4cccc(F)c4F)C[C@H]32)nc1.O=C(O)CC(O)(CC(=O)O)C(=O)O | 2.948
CNc1cc(C2CN(Cc3scnc3C)CCO2)nc(C)n1 (centres undefined) | 67.88
CCc1ccc(CN(CCCn2ccnc2)Cc2ccc(C)s2)o1.O=C(O)CC(O)(CC(=O)O)C(=O)O | 103.6
C1CCCN(CC2CCCN(Cc3noc(C4CC4)n3)C2)CC1 (centres undefined) | 7.551
O=C(NCC1CC1)C1CN(c2ncccn2)Cc2ccnn2C1.O=C(O)C(F)(F)F.O=C(O)C(F)(F)F (centres undefined) | 12.91
OCCOc1cc(F)ccc1NCc1cccc(F)c1F | -41.85
CC(Nc1nc(-c2ccccc2)nc2c1CCNCC2)c1nccs1 (centres undefined) | 20.74
CN(Cc1ccc(-n2cccn2)cc1)C[C@@H]1CCCN2CCCC[C@H]12 | -24.54
Cn1cc(N2CC3(CCN(Cc4ccsc4)CC3)OCC2=O)cn1.O=C(O)C(F)(F)F | -18.04
CN(C)S(=O)(=O)c1ccc(-c2nc(C#N)c(NC3CC3)o2)o1 | 78.01
CCS(=O)(=O)N1CCN(CCOC)c2ncccc2C1 | 7.581
O=C(O)C(F)(F)F.O=c1cc(CNS(=O)(=O)C2CC2)nc2n1CCCN(CC1CC1)C2 | 21.63
Cc1cccc(CN2CC[C@H]3O[C@H](C(=O)Nc4cnccn4)CC[C@H]32)n1.O=C(O)C(F)(F)F.O=C(O)C(F)(F)F | -10.98

SMILES | Percent Effect [%]
CCN1CCC(c2nc3ccc(NC4CCC4)cn3n2)CC1.O=C(O)C(F)(F)F | 28.46
Cl.Fc1ccc(F)c(CN2CCC(c3cc4ncccc4cn3)CC2)c1 | 103.6
CCN(CC)Cc1ccc(C(=O)N2CCN(CC(C)O)CC2)o1 (centres undefined) | 61.39
c1ccc(-c2nc3c(c(NCc4nnc5n4CCC5)n2)CCNC3)cc1 | -1.823
CCn1c(CN(C)C)nnc1C1CCN(c2nccc(NC)n2)CC1 | -31.54
Cc1cnc(N2Cc3nccn3CC(Cn3ncccc3=O)C2)nc1.O=C(O)C(F)(F)F (centres undefined) | -35.14
COCCCN(Cc1cc(O)nc2ccccc12)C(=O)NC(C)C | -0.9795
OCC1CCCN1c1cc(N2CCN(c3ccccn3)CC2)ncn1 (centres undefined) | 0.3449
CN(C)C(CNC(=O)c1cc2c([nH]c1=O)CCCC2=O)c1ccsc1 (centres undefined) | -5.178
Cc1ccc(N2Cc3cnn(C)c3C(COCC3CC3)C2)nn1.O=C(O)C(F)(F)F.O=C(O)C(F)(F)F (centres undefined) | 49.24
CC(C)c1nc(CC(=O)Nc2nc(CN3CCCCCC3)cs2)cs1 | 104.4
Cc1ccc(N2CCC3(CCN(C(=O)c4ccsc4)C3)CC2)nn1.O=C(O)C(F)(F)F | -20.48
CCO[C@H]1CN(CC2CCOCC2)[C@@H]2CCCO[C@H]12.O=C(O)C(F)(F)F | 43.93
O=C(O)C(F)(F)F.c1csc(CN2CCn3c(Cn4cncn4)cnc3C2)n1 | -82.66
O=C(O)C(F)(F)F.O=C1N(CC2CC2)CCC12CCN(c1ncccn1)CC2 | -22.74
COc1ccc(CN(C(=O)C2CCCS2)c2ccncc2)cc1 (centres undefined) | 99.59
Cc1nc(CN2CCCC(N(C)CCCc3ccccc3)C2)no1 (centres undefined) | -1.488
OC(CN(Cc1ccccc1)Cc1ccncc1)c1cccs1 (centres undefined) | -1.892
Cc1cccc(CNC2CCCc3c2cnn3Cc2ccccc2)c1.Cl (centres undefined) | -5.892
Cc1ccccc1C(=O)N1CCC2(CCCN2CCN(C)C)CC1.O=C(O)C(F)(F)F.O=C(O)C(F)(F)F | 12.9
Clc1ccc2cccnc2c1CN1CCCCC1Cn1cncn1 (centres undefined) | 36.55
Cc1nnc(N2CC[C@H]3O[C@H](C(=O)NCc4ccccn4)CC[C@H]32)s1.O=C(O)C(F)(F)F.O=C(O)C(F)(F)F | -4.989
CCOc1ccc(CN2CC[C@H]3CC[C@@H](C2)N3)cc1CO | -10.09

SMILES | Percent Effect [%]
Cn1ccc(-c2cc(C(=O)N3CCC(O)CC3)c3ccccn23)n1 | 65.18
CC[C@H]1CN2CC[C@H]1C[C@@H]2CNC(=O)Nc1cc(OC)cc(OC)c1 | 76.55
Cc1cc(C(F)(F)F)nc(CCNC(C)Cn2cncn2)n1 (centres undefined) | 16.73
COCCN1CCCC12CCN(C(=O)CC1CCCC1)CC2.O=C(O)C(F)(F)F | -21.16
O=C(Nc1cccc(F)c1)NC1CCN(Cc2ccncc2)CC1 | -8.889
CC(=O)c1cc(CN2C[C@H]3CC[C@@H]2CN(S(=O)(=O)N(C)C)C3)cs1 | -20.68
COc1cccc(CN2CCCC2c2c(C)nn(C)c2C)c1 (centres undefined) | 27.85
Cn1ncc(Cl)c1C(=O)N1CCC(c2nnsc2S(C)(=O)=O)CC1 | -21.53
CCCc1nc(CN2CCCC(Cn3cncn3)C2)no1 (centres undefined) | -9.9
Cc1nc(-c2ccccc2)cc2nn(CC(N)=O)c(=O)n12 | 80.99
Cc1nc(-c2cc(Cl)c3c(c2)CC(CN)O3)c[nH]1 (centres undefined) | 42.51
CCCNC(=O)NC(=O)CNC(C)(C)c1ccc2c(c1)OCO2 | -10.73
Fc1ccc(CNCC2OCCc3cn(CC4CC4)nc32)cc1.O=C(O)C(F)(F)F.O=C(O)C(F)(F)F (centres undefined) | 12.69
COc1ncccc1CN1C[C@H]2C[C@@H](C(=O)NCC3CC3)N(C)[C@H]2C1.O=C(O)C(F)(F)F.O=C(O)C(F)(F)F.O=C(O)C(F)(F)F | -0.5017
CC(C1CCN(Cc2cccc(OC(F)F)c2)CC1)N1CCOCC1 (centres undefined) | 1.128
CCC1(CC)Cc2ccccc2-c2nc(CN(C)C)nc(O)c21 | 51.81
CCOC(C)C(=O)NCCNS(C)(=O)=O (centres undefined) | 69.12
CC(C)N1CCN(C(=O)c2csc3nc(-c4ccc(Cl)cc4)cn23)CC1 | 2.331
Cc1ccc(CN2CCC(O)(Cn3ccc4ncccc43)CC2)o1.Cl | -13.38
CNC(=O)c1cn(C(C)(C)C)c2ncccc12 | 4.278
